Compound activity (PubChem)
Shown are actives, neighbours in structure and some others; about 4.1% of the full set was active somewhere.
Shn3 inh set2 – Schnurri-3 reporter inhibition in Clone20 osteoblasts. inhibition, % at 12.5 µM. Clone20 osteoblast Shn3 3'UTR firefly luciferase, 24 h. AID 588674. 360,000 compounds, 0.52% hits;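 active means mean inhibition of at least 75% with every replicate also reaching 75%; inconclusive means mean inhibition at least 75% but some replicate below; inactive means mean inhibition below 75%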;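 further: 0% = median of neutral control wells and 100% = pilot-screen positive control compound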
Peg3 promoter – Peg3 promoter activity inhibition; HeLa PEG-Prom luciferase reporter, luminescence, overnight; inhibition, % at 20 µM; 360,000 compounds, 1.7% hits; AID 588405;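 active means inhibition of at least 50% at 20 µM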
TROY signal inh – inhibitors of TROY-dependent NF-kB signaling; Q293 LMP1-TROYcd NF-kB luciferase reporter, 4 h; inhibition, % at 10 µM; 360,000 compounds, 0.98% hits;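 active means compounds whose plate-normalised and pattern-corrected inhibition of the luciferase reporter signal at the single screening dose is 50% or more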
LMP1 NFkB inh – reduces LMP1-driven NF-kappaB luciferase signal; 350,000 compounds, 0.69% hits; inhibition, % at 12.5 µM; AID 504558; LMP1-induced NF-kappaB luciferase reporter cells, luminescence; in the data active means inhibition above about 41%; inconclusive means no clear call, values can overlap the other calls;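 further: 0% = neutral control wells and 100% = reference inhibitor control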
MITF TRPM1 inh – inhibitors of MITF-driven TRPM1 promoter in melanoma cells. 330,000 compounds, 0.83% hits. SK-MEL-5 TRPM1 promoter luciferase, 24 h. inhibition, % at 12.5 µM;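 active means mean inhibition across replicates of 60% or more, whatever share of single replicates reaches that level; inconclusive means some that reach 60%, reason not given; inactive means mean inhibition across replicates below 60%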
TWEAK Fn14 block – blocks TWEAK-Fn14 interaction in a reporter cell assay. TWEAK-stimulated Fn14 reporter cells, luciferase luminescence, 8 h. inhibition, % at 10 µM. 360,000 compounds, 2% hits; in the data active means inhibition above about 50%
The depositor's hits bear a star; ? = inconclusive; . = no result given.

SMILES | Shn3 inh set2 | Peg3 promoter | TROY signal inh | LMP1 NFkB inh | MITF TRPM1 inh | TWEAK Fn14 block
CCCN1CCN(CCCNC(=O)c2ccc(NC(=O)C3=C(C)OCCS3)cc2)CC1 | -2.4 | -11.4 | 10.2 | -2.7 | -9.9 | -9.0
CCCCCCOc1ccc(/C(C)=N/NC2=NCCN2)cc1[N+](=O)[O-] | -11.1 | 111.2* | 5.9 | -39.0 | 33.6 | -50.5
CCc1ccc2oc(-c3ccc(OC)cc3)cc(=Nc3c(C)n(C)n(-c4ccccc4)c3=O)c2c1 | -2.0 | -177.2 | 55.1* | -48.3 | -69.9 | 74.9*
CCCCCOC(=O)Cn1c(=O)c2c(nc(N3CCOCC3)n2C)n(C)c1=O | -19.6 | 8.7 | 6.5 | 8.0 | 1.2 | -6.1
O=C(c1n[nH]c(=O)c2ccccc12)N1CCOCC1 | -7.1 | -0.2 | . | -3.4 | 3.6 | 56.6*
CCCc1cc(NCCCN2CCOCC2)n2c(nc3ccccc32)c1C#N | -46.9 | 32.2 | . | -14.0 | -2.0 | 82.1*
CCOC(=O)c1ccc(NC(=O)CSc2nc(=O)n3cccc(C)c3n2)cc1 | 35.8 | 3.1 | 22.4 | -3.6 | -5.7 | -2.8
CCOC(=O)N1C2CCC(C2)N1C(=O)OCC | 92.7* | 0.4 | 12.6 | -9.1 | -3.2 | 5.1
O=C(Nc1ccc2oc(-c3ccccc3)nc2c1)c1cc(-n2cnnc2)ccc1Cl | -0.5 | -118.0 | -33.9 | -5.7 | -42.3 | 32.1
COc1ccccc1C(=O)NC(=O)COC(=O)CCS(=O)(=O)c1ccc(C)cc1 | -15.2 | 14.8 | 4.5 | -7.2 | -0.9 | 2.5
O=C(Nc1ccc2c(c1)OCO2)c1ccc2c(c1)S(=O)(=O)c1ccccc1C2=O | -3.9 | -5.8 | -1.0 | -4.9 | -26.8 | -37.1
NC1=C(Cl)C(=O)c2ccc(S(N)(=O)=O)cc2C1=O | 98.4* | 110.3* | 85.7* | 87.6* | 96.4* | 107.7*
COc1ccc(NC(=S)Nn2cnnc2)c(OC)c1 | -7.1 | 5.8 | 2.1 | -6.0 | -0.4 | 4.0
CCc1ccc(NC(=O)c2ccc3c(=O)n4c(nc3c2)CCCCC4)cc1 | -0.3 | -79.3 | 14.5 | 7.6 | -22.6 | -1.2
CC(=O)/C=C/c1ccc2ccccc2n1 | -39.1 | 102.9* | -6.6 | 20.5 | 17.7 | 63.8*
Cc1nonc1OCCCNc1ccc([N+](=O)[O-])cc1Cl | -15.9 | -126.6 | -24.4 | -26.8 | -59.1 | -38.7
O=C(/C=C/c1ccc(O)c(O)c1)OCCc1ccccc1 | 95.5* | -237.5 | -41.0 | -22.4 | -71.0 | 30.1
COc1ccc(S(=O)(=O)N2CCCCCC2)cc1NC(=O)c1c2c(nc3ccccc13)CCN(Cc1ccccc1)C2 | 11.0 | 43.4 | 13.9 | -8.4 | 0.5 | 27.6
O=c1c2ccccc2sn1-c1ccccc1F | 7.4 | -2.6 | -47.0 | 2.8 | . | -5.9
O=C(N/N=C/c1cc(Cl)cc([N+](=O)[O-])c1O)NC12CC3CC(CC(C3)C1)C2 | 15.6 | 36.6 | 42.7 | 0.2 | 8.3 | 66.4*
COc1ccc2nc(NC(=O)CN3CCN(C)CC3)sc2c1 | -27.6 | -28.4 | 54.3* | -1.6 | -15.0 | -6.4
COC(=O)c1sc(N2C(=O)C(O)=C(C(=O)c3ccc(C)o3)C2c2cc(OC)ccc2OC)nc1C (stereo not drawn) | -11.9 | 2.1 | -17.4 | 0.0 | 5.9 | -17.3
COc1ccc(CNCC(=O)Nc2cc(OC)cc(OC)c2)cc1 | 24.9 | -37.9 | -10.5 | 13.0 | 2.4 | 3.7
O=C(Nc1cccc([N+](=O)[O-])c1)c1cc2ccccc2cc1O | 31.5 | -257.1 | 11.8 | 23.0 | 53.3 | 82.7*
Cc1cc(C)nc(N/N=C/c2cc(Br)ccc2O)n1 | 88.8* | -31.5 | -23.9 | 8.1 | 9.9 | -5.1
O=C(Nc1ccc(Cl)cn1)c1ccc(Oc2ccccc2)cc1 | -19.1 | -309.8 | -7.7 | -44.3 | -82.1 | -4.0
Cc1ccc(Nc2nc(CSc3nnnn3-c3ccccc3)cs2)cc1 | -21.9 | -19.1 | 37.9 | -3.5 | 5.7 | 58.2*
O=C(Nc1ccc(Br)cc1)c1cccc(-n2cnnn2)c1 | -4.7 | -63.0 | -29.5 | 7.8 | -6.9 | -35.3
